Experimental data taken from PubChem BioAssay (Tox21).
Records with an inconclusive call do not appear. Values without a mark were called inactive. The source made the active and inactive calls. The call rests on the fitted dose curve.

These compounds were tested against Retinoic acid receptor RXR-alpha (Homo sapiens) (UniProt P19793) (assay: qHTS assay to identify small molecule agonists of the RXR signaling pathway (AID 1159527; further: nearly all actives have a fitted effect of over 35% in size)). Conditions: HEK293T RXRa-UAS-bla, beta-lactamase ratio, 16 h; series mostly up to 76.8 µM; activation: at the top concentration.
Description: U.S. Tox21 Program National Center for Advancing Translational Sciences [NCATS] NIH Chemical Genomics Center [NCGC] U.S. Environmental Protection Agency [EPA] National Institutes of Environmental Health Sciences [NIEHS] National Toxicology Program [NTP] U.S. Food and Drug Administration [FDA] Tox21 Assay Overview: The Retinoid X receptor (RXR), a nuclear hormone receptor expressed in liver, spleen, placenta, epidermis, central nervous system. These receptors are able to form homo and heterodimers with other nuclear receptors and due to this heterodimerizing ability, RXR functions as master regulators producing diverse physiological effects. Three subtypes of RXR exist; alpha, beta and gamma. Retinoid X receptor alpha (RXR-alpha) has potential roles in metabolic signaling pathways, skin alopecia, dermal cysts, cardiac development, insulin sensitization etc. Therefore screening environmental chemicals on RXR-alpha signaling can be used for the studies focused on such therapeutic applications. For quantification of RXR-alpha ligands signaling, GeneBLAzer RXR alpha-UAS-bla HEK 293T (Life Technologies, Carlsbad, CA) cells containing a beta-lactamase reporter-gene under control of Retinoid X receptor-alpha response element were used to screen Tox21 10K library.
Tox21 Assay Protocol Summary: RXR-alpha HEK 293T cells were dispensed at 2,000 cells/6 uL of assay medium containing 2% charcoal-stripped FBS using a Multidrop Combi (ThermoFisher Scientific, Waltham, MA) dispenser. The assay was performed in black wall/clear-bottom 1536-well plates (Greiner Bio-One North America Inc. Monroe, NC). 9-cis retinoic acid was used as a positive control in the agonist mode screen. After the assay plates were incubated at 37 C and 5% CO2 for 5 hr, 23 nL of compounds dissolved in DMSO, positive controls or DMSO only were transferred to the assay plate by a Pintool station (Kalypsys, San Diego, CA). The assay plates were incubated at 37 C and 5% CO2 for 16 hr. One uL of LiveBLAzer B/G FRET substrate (Life Technologies) was added using a Flying Reagent Dispenser (Aurora Discovery, San Diego, CA) and the plates were incubated at room temperature for 2 hr. Fluorescence intensity (405 nm excitation, 460/530 nm emission) was measured using an Envision plate reader (PerkinElmer, Shelton, CT).
On the % scale 0 is the no-effect control and ±100 the full control effect; potency means the concentration at half of the fitted maximal effect.

Retinoic acid receptor RXR-alpha (Homo sapiens), sequence (P19793 whole entry, looked up): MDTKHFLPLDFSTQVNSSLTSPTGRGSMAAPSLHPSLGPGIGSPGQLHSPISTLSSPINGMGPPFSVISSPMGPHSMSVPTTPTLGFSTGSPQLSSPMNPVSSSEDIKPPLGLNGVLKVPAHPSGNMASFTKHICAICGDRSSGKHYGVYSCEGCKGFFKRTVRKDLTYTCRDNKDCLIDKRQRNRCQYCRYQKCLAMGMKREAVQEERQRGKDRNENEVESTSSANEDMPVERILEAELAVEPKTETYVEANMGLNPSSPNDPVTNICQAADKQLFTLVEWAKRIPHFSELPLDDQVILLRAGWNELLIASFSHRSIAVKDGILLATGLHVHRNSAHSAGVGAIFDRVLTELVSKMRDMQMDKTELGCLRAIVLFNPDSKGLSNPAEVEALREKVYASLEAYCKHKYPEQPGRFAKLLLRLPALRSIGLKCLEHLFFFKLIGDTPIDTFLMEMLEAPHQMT

| SMILES | activation | Potency |
| --- | --- | --- |
| Nc1c(Br)cc([N+](=O)[O-])cc1[N+](=O)[O-] | -11.6% | – |
| COC(C)(C)C | 8.1% | – |
| CCOC(=O)C1(c2ccccc2)CCN(CCc2ccc(N)cc2)CC1 | 2.11% [at 35.3 µM] | – |
| CCS(=O)(=O)C(C)(C)S(=O)(=O)CC | 6.93% [at 35.3 µM] | – |
| Fc1cc(Br)ccc1CBr | 0.628% [at 35.3 µM] | – |
| O=NN1CCCCC1 | 13.3% | – |
| CC(C)(C)NCC(O)c1cc(Cl)c(N)c(Cl)c1 (stereo not given) | 0.779% [at 35.3 µM] | – |
| OC(Cn1cncn1)(c1ccc(F)cc1)c1ccccc1F (stereo not given) | 8.64% | – |
| CCC(C)(C)c1cc(-n2nc3ccccc3n2)c(O)c(C(C)(C)CC)c1 | -14.1% | – |
| ClCCOCOCCCl | 8.96% | – |
| CCC1(c2ccccc2)C(=O)N=C(O)NC1=O (stereo not given) | – | 12 µM (active) |
| N#Cc1c(Cl)cccc1Cl | 8.27% | – |
| CNNC | 4.9% | – |
| COC(=O)COc1ccc(Cl)cc1Cl | 0.221% | – |
| Cc1ccccc1CO[C@@H]1C[C@@]2(C(C)C)CC[C@]1(C)O2 | -17.8% | – |
| CC(C(=O)c1ccccc1)N(C)C (stereo not given) | 11% [at 35.3 µM] | – |
| O=C(O)c1ccc2[nH]cc(CCCCN3CC=C(c4ccccc4)CC3)c2c1 | 7.05% [at 35.3 µM] | – |
| O=[N+]([O-])c1cc(Cl)c(Cl)c(Cl)c1 | -3.66% | – |
| ClCC(Cl)(Cl)Cl | 10.9% | – |
| CC1(C(=O)Nc2ccc(O)c(Cl)c2Cl)CCCCC1 | 3.76% | – |

| SMILES | activation | Potency |
| --- | --- | --- |
| CC(C)COP(=O)(OCC(C)C)OCC(C)C | 6.03% | – |
| Cc1cc(C)c(C(=O)P(=O)(C(=O)c2c(C)cc(C)cc2C)c2ccccc2)c(C)c1 | -5.89% | – |
| O=C(NCO)NCO | -3.78% | – |
| Cc1cccc(C#N)c1 | 8.09% | – |
| CN(C)CCc1ccc(O)cc1 | 4.89% [at 35.3 µM] | – |
| O=C(CCCN1CCC(n2c(=O)[nH]c3ccccc32)CC1)c1ccc(F)cc1 | -13.7% [at 35.3 µM] | – |
| OCCBr | -15.7% | – |
| CCOC(=O)C(c1c(O)c2ccccc2oc1=O)c1c(O)c2ccccc2oc1=O | 7.95% [at 35.3 µM] | – |
| CCCCCCI | 8.26% | – |
| CNC(=O)Oc1c(C(C)(C)C)cc(C)cc1C(C)(C)C | 10.7% | – |
| Cc1ncsc1CCCl | -1.66% [at 35.3 µM] | – |
| C#CCN1C(=O)COc2cc(F)c(N3C(=O)C4=C(CCCC4)C3=O)cc21 | 3.6% | – |
| OCCSCSCCO | 6.88% | – |
| CCC(=O)c1ccccc1 | -7.25% | – |
| Cc1ncc2n1-c1ccc(Cl)cc1C(c1ccccc1F)=NC2 | -5.67% [at 35.3 µM] | – |
| COC(=O)c1ccccc1S(=O)(=O)NC(=O)N(C)c1nc(C)nc(OC)n1 | 0.176% | – |
| CNC(=O)O/N=C(\C)SC | 10% | – |
| c1ccc(N2CCNCC2)cc1 | 7.01% [at 35.3 µM] | – |
| C[C@@H]1CN(C2CCC(C#N)(c3ccc(F)cc3)CC2)CC[C@]1(C(=O)O)c1ccccc1 (stereo not given in full) | 1.23% [at 35.3 µM] | – |
| CCN(CC)c1nc(C)cc(OP(=S)(OC)OC)n1 | 16.7% | – |
